N370S GC mod: qHTS Assay for Inhibitors and Activators of N370S glucocerebrosidase as a Potential Chaperone Treatment of Gaucher Disease; Lysosomal acid glucosylceramidase (Homo sapiens), P04062; N370S GC spleen homogenate, 4MU-glucoside fluorescence; Potency, µM (highest dose often 59.4 µM), for the others: top-dose activity change, negative = inhibition, hits mostly inhibitors; 330,000 compounds, 0.092% hits;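 also: potency is read from the fitted curve at half-maximal effect; 0% = full enzyme activity and -100% = no enzyme basal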
a7 integrin act: qHTS for Activators of Integrin-Mediated Alleviation for Muscular Dystrophy; alpha7betagal myoblasts, beta-gal FDG fluorescence, 48 h; Potency, µM (titrated, usually from 38.3 µM), for the others: top-dose activation, most hits filed as activators; 350,000 compounds, 0.064% hits; AID 624291, 2012;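 also: potency is read from the fitted curve at half-maximal effect; 100% = response of the positive control SU9516; nearly all actives have a fitted effect of over 60% in size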
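alpha7betagal+/- myoblasts (passage 13, 250/well) treated 48 h at 37C with compounds at 1:260 dilution of DMSO stock. Lysed, then beta-galactosidase activity read as FDG fluorescence (ex 480/em 540) after 30 min, with pre-read for autofluorescence.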
BRCA1 expr up: qHTS Assay to Identify Small Molecule Activators of BRCA1 Expression | Potency, µM (top dose mostly 46.1 µM), inactives show top-dose activation, usual class: activators | MCF7-BRCA1-FFLuc reporter, luminescence, 48 h; response scale: scaled: vehicle 0%, 10 µM genistein 100% | 380,000 compounds, 1.1% hits; also: potency is read from the fitted curve at half-maximal effect; nearly all actives have a fitted effect of over 80% in size
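MCF7 cells carrying a BRCA1-firefly luciferase reporter (2000 cells/well, phenol-red free MEM) were attached for 2 h at 37 °C, then given compounds for 48 h. Luminescence was read 15 min after luciferase reagent; activity normalized to genistein (10 microM) and DMSO.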
IL-2 act: qHTS of IL-2 Activators | AID 652025, 2013 | activation, % (series mostly up to about 46 µM) | 360,000 compounds, 0.065% hits | IL-2 activation reporter assay, cell-based qHTS; stimulated with anti-CD3/CD4/CD28 beads; in transgenic mouse T cells; in the data active = activation above about 50%; inconclusive = mostly about 30% to 49%; also: 0% is about no effect
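Quantitative HTS in unstimulated transgenic mouse T cells, with memory T cells as non-tolerant control and PMA/ionomycin as tolerance-bypass control. Compound pretreatment lasted 60 minutes before 18 h bead stimulation; EGFP/DsRed fluorescence read.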
Nrf2 ARE act: qHTS of Nrf2 Activators. AREc32 ARE-luciferase reporter (MCF7-derived line), luminescence, 24 h. Potency, µM (highest dose often 46.1 µM), without a hit: at the highest dose activation, most hits filed as activators. 410,000 compounds, 0.31% hits. AID 624171, 2012; also: potency is read from the fitted curve at half-maximal effect; % of control where 0% means no effect; nearly all actives have a fitted effect of over 65% in size
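Luciferase luminescence (Steady-Glo, 30 min at room temperature) served as the read-out of ARE activation in AREc32 cells treated with compounds for 24 hr at 37 deg C.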
BCR signal inh: qHTS Assay to Find Inhibitors of Chronic Active B-Cell Receptor Signaling | ABC-DLBCL IkBa-CBG/CBR reporter, luminescence ratio, 4 h | Potency, µM (top dose mostly 46.1 µM), for the others: top-dose activity change, negative = inhibition, actives largely listed as inhibitors | 340,000 compounds, 0.05% hits; active = well fitted inhibition curve with a large enough effect in the signal ratio, with a control signal flat, not every such curve was filed as active; inconclusive = small, poorly fitted or top-dose-only effect, or effect the other way, or a change in a side signal; the % refers to the signal ratio;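 also: potency is read from the fitted curve at half-maximal effect; plate controls were basal doxycycline-induced cells for no effect and cells given 10 µM MG132 for full effect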
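Cell line TMD8 (human ABC DLBCL), stably expressing tet-inducible CBG68-IkBa fusion and CBR; IMDM/0.5% FBS; cpd up to 46 uM; dox induction, 4 h, 37C/5% CO2; dual luminescence; green/red ratio; MG132 control.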
* hit, by the source's call; ? = inconclusive; · = no result given; [ ] = another dose, or the depositor's remark. Only some compounds are listed: those with a hit (about 1.4% of all), similar ones and a draw of the others. Unless noted, calls follow the shape of the dose curve; as a rule, active = well fitted curve in the direction sought with a large enough effect; inconclusive = small, poorly fitted or top-dose-only effect, or another doubt; inactive = no such curve, though single readings can be large; an effect the other way counts as inactive or inconclusive.

SMILES	N370S GC mod	a7 integrin act	BRCA1 expr up	IL-2 act	Nrf2 ARE act	BCR signal inh
Cc1ccc(/C=N/n2nnnc2N)cc1	·	-11%	6.3µM*	0	0%	·
CCOc1ccc(NC(=O)Nc2cc(C(C)C)c(O)cc2C)cc1	11%	40%	4%	2	-1%	-13%
COc1ccc(C(=O)NCCc2c[nH]c3ccccc23)cc1	-3%	30%	5.6µM*	-3	2%[9.22 µM]	-11%
CN(C)c1ccc(C(=O)OCc2ccccc2)cc1	?	8%	?	0	0%	?
Cc1ccc(Nc2ncccc2C(N)=O)cc1[N+](=O)[O-]	6%	-32%	5.6µM*	-5	4%	?
C/C(=C\C(=O)c1ccc(C)o1)Nc1ccc2c(c1)OCO2	17%	4%	94%	1	3%	9%
Nc1c(C(=O)Nc2ccccc2)sc2nc(N3CCOCC3)c3c(c12)CCCC3	·	11%	13µM*	-4	3%	·
CC(C)(C)OC(=O)NS(=O)(=O)NCc1ccco1	0%	·	·	·	·	·
CC(C)=NNc1cnnc2ccc([N+](=O)[O-])cc12	·	·	-36%	2	3.5µM*	·
O=C(Nc1ccc(F)c(Cl)c1)c1cc(C2CCCN(C(=O)C3CC3)C2)on1 (centres undefined)	·	·	2.8µM*	2	1%	·
Oc1ccc(NCc2ccc(OCc3ccccc3Cl)cc2)cc1	·	·	·	·	7.9µM*	·
COc1cc2nc(N3CCCN(C)CC3)nc(NC3CCOCC3)c2cc1OC	·	·	-29%	·	·	·
Cc1cc(NC(=O)c2cccc(Oc3ccccc3)c2)n[nH]1	-8%	2%	11µM*	1	3%	?
COC(=O)CNc1c(-c2ccccn2)nc2ccc(Br)cn12	-2%	-5%	4.5µM*	2	4%	?
COc1ccc(N2CC(NC(=O)c3ccc4c(c3)OCO4)CC2=O)cc1 (centres undefined)	·	·	·	·	4%	-55%
Cc1ccc(NC(=O)CC2CCCC2)c(Br)c1	-4%	-24%	13µM*	0	5%	6%
